PubChem BioAssay (NCI)
Compounds without any hit were thinned out: in the full panel of roughly 83,000, 20% have a hit.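 For each line, cells grew in 96-well plates with the test compound present at a single concentration for 48 hours.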 Unmarked numbers belong to inactive results. Calls of active or inactive are those of the source. The calls were made as follows: active = growth percent below 10; inactive = the rest.

What follows are compounds tested on HOP-62 NSCLC (assay: NCI-60 one-dose screen, 48 h (100 = growth as untreated, 0 = no growth, -100 = all killed)). Details: 10 µM unless noted.

Row | Compound | growth
1 | Cc1ccc(-c2onc3c(=O)[nH]nc(-c4ccccc4)c23)cc1 | 26.5%
2 | O=C1CSC(=S)N1CCc1ccc(O)cc1 | 85.2%
3 | CNC(=O)c1cc(Oc2ccc(NC(=O)Nc3ccc(Cl)c(OC(F)(F)F)c3)c(F)c2)ccn1 | 39%
4 | N#C/C(=C\c1ccc(-c2ccc(Cl)c(Cl)c2)o1)c1nc(-c2ccco2)cs1 | 79.9%
5 | O=S(=O)(Nc1ccc(OC(F)F)cc1)c1ccc(-c2cnc(C3CC3)o2)cc1 | 66.6%
6 | O=C1Nc2cc(-c3ccc(O)cc3)ccc2/C1=C/c1ccc[nH]1 | 24.4%
7 | CON1C(=O)CC[C@]2(C)[C@H]3CC[C@@H]4C([C@@]5(C)CCC(=O)O5)CC[C@@]4(C)[C@]3(C)CC[C@H]2C1(C)C (some centres undefined) | 98.4%
8 | Cn1cc(C(=O)c2nc(-c3c[nH]c4ccc(Br)cc34)no2)c2cc(F)ccc21 | 103%
9 | COc1ccc(-n2nc(C)c3c(Nc4ccc(NC(=O)Nc5cccc(C(F)(F)F)c5)cc4)ncnc32)cc1 | -37.9% (active)
10 | CC(C)C1=C[C@@]23CC[C@@H]4[C@](C)(CCC[C@@]4(C)C(=O)N4CCCNCC4)[C@H]2C[C@@H]1[C@H]1C(=O)CCC(=O)[C@H]13 | 97.3%
11 | C#CCOc1ccc2ncnc(N3CCC(NC(=O)CCl)CC3)c2c1 | 68.2% [8.25 µM]
12 | Cc1ccc(NC(=O)/C=C/c2ccccc2)c(C(N)=O)c1 | 88.2%
13 | COc1ccc(/C=C\c2cc(OC)c(OC)c(OC)c2)cc1OC(=O)c1cccc(Cn2cc(CCOC(=O)[C@H](N)Cc3cn(C)c4ccccc34)nn2)c1 | 44.3%
14 | O=C1c2ccccc2C(=O)c2c1ccc1[nH]c(-c3cccs3)nc21 | 102%
15 | CN1CCN(Cc2ccc(NC(=O)c3cncc(C#Cc4cncn5ccnc45)c3)cc2C(F)(F)F)CC1 | 81.4%
16 | CC(C)(C)c1cc(/C=N\NC(=O)/C=C/C=C/c2ccc3c(c2)OCO3)c(O)c(C(C)(C)C)c1 | 66.8%
17 | CCCc1cc(=O)n2c(C(=O)Nc3ccc(F)cc3)c(C(=O)Nc3ccc(F)cc3)sc2n1 | 27.8% [30 µM]
18 | O=C(O)COc1ccc(Cl)cc1C1CCCCC1 | 106%
19 | NC(=O)c1cc(Br)ccc1NC(=O)/C=C/c1ccccc1 | 99%
20 | Cc1nn(-c2ccc(F)cc2)c2ncnc(Oc3ccc(NC(=O)Nc4ccc(Cl)c(C(F)(F)F)c4)cc3)c12 | 105%

Row | Compound | growth
21 | CSc1nc(-c2cccc(NC(=O)CCl)c2)c(C#N)c(=O)n1C | 98.7%
22 | CCCCN(CCCC)CCCn1c(-c2ccccc2)ccc1-c1ccccc1 | 87.9%
23 | Cc1c(/C=C/[N+](=O)[O-])ccc2c1[nH]c1ccccc12 | 106%
24 | c1ccc(Cn2cc(-c3nc4ccccc4s3)c3cccnc32)cc1 | 96.1%
25 | O=C(N/N=C/c1c[nH]c2ccccc12)c1cc(-c2ccccc2)on1 | 98.8%
26 | CCCn1c(=O)[nH]c(N)c([C@H]2c3ccccc3Oc3[nH]c(=O)n(CCC)c(=O)c32)c1=O | 90.8%
27 | CC(=O)O[C@H]1[C@@H]2OC(=O)C(CSc3ccccc3)[C@@H]2C[C@H]2O[C@]2(C)CC/C=C(\C)CCC[C@@H]1C (some centres undefined) | 101%
28 | O=C1Nc2ccc(Br)cc2C12Oc1ccccc1C1CC(c3ccc(F)cc3)=NN12 (centres undefined) | 104%
29 | C=C1c2nc3ccccc3n2C=C(c2cccc(Cl)c2)N1Cc1ccc(OC)cc1 | 41.2%
30 | C#CC(F)(F)[C@]1(O)CC[C@H]2[C@@H]3CCC4=CC(=O)CCC4=C3[C@@H](c3ccc(C(C)=O)cc3)C[C@@]21C | 74.4%
31 | CC(=O)O[C@H]1CC[C@]2(C)[C@H]3CC=C4[C@@H]5CC(C)(C)CC[C@]5(C(=O)NCCNCCNCCN)CC[C@@]4(C)[C@]3(C)CC[C@H]2C1(C)C | 87.5%
32 | COc1ccc(-c2cc(NC(=O)Nc3ccc4ncsc4c3)no2)cc1 | 111%
33 | CCN(CC)c1ccc(-c2cc(-c3cc(OC)c(OC)c(OC)c3)nc(N3CCOCC3)c2C#N)cc1 | -40.5% (active)
34 | CC1=CC(=NN=c2cc(C)n([O-])c(C)c2)C=C(C)[N+]1=O | 79.6%
35 | Cc1ccc2oc(=O)cc(C3c4ccc([nH]4)C(c4cc(=O)oc5ccc(C)cc45)c4ccc([nH]4)C(c4cc(=O)oc5ccc(C)cc45)c4ccc([nH]4)C(c4cc(=O)oc5ccc(C)cc45)c4ccc3[nH]4)c2c1 (centres undefined) | -68.2% (active)
36 | COc1cc2c(cc1-c1c(C)noc1C)ncc1nc(C3CCOCC3)n([C@@H](C)COC(F)F)c12 | 35%
37 | Cc1[nH]c(-c2cc(N)ccc2Cl)c2c1C(=O)CCCC2 | 15.9%
38 | O=S(=O)(Nc1ccc(Br)c(Cl)c1)c1ccc(-c2cnc(C3CC3)o2)cc1 | 32.6%
39 | C=CC(=O)Nc1cccc(-c2nc(SC)nc(NCCN3CCOCC3)c2C#N)c1 | 99.9%
